Structures are written as SMILES. Records with an inconclusive call do not appear. Where a call stands in place of a potency, no number is given. Active and inactive are the calls of the source. Calls come from the whole dose curve; as a rule, active = well fitted cell-killing curve with a large enough effect in the repeat runs; inconclusive = weak or mixed curves, or effect the other way; inactive = flat fitted curve, though single readings scatter.
Potency is the fitted concentration of half-maximal effect.

A short description of the experiment: qHTS RealTime-Glo MT Cell Viability Assay in HEK293 cells - 8 hour (AID 1224887). Note: nearly all actives have a fitted effect of over 50% in size. The conditions noted are these: RealTime-Glo luminescence; series mostly up to 76.8 µM. From the text:
U.S. Tox21 Program National Center for Advancing Translational Sciences [NCATS] NIH Chemical Genomics Center [NCGC] U.S. Environmental Protection Agency [EPA] National Institutes of Environmental Health Sciences [NIEHS] National Toxicology Program [NTP] U.S. Food and Drug Administration [FDA] Tox21 Assay Overview: Measure of cell viability is critical in the cell-base assay. Analysis of cell viability is necessary for the characterization of cell responses to cytotoxic drugs and environmental stress. A RealTime-Glo MT Cell Viability Assay to monitor cell viability in real time of continues cell culture during 40 hours of compound treatment was used to screen Tox21 10K library compounds in Hek293 cells. The RealTime-Glo MT Cell Viability Assay is a nonlytic, homogeneous, bioluminescent method to measure cell viability in real time using a simple, plate-based method. The assay involves adding NanoLuc luciferase and a cell-permeant prosubstrate to cells in culture. Viable cells reduce the proprietary prosubstrate to generate a substrate for NanoLuc luciferase. This substrate diffuses from cells into the surrounding culture medium, where it is rapidly used by the NanoLuc Enzyme to produce a luminescent signal. The signal correlates with the number of viable cells, making the assay well suited for cytotoxicity studies.
Tox21 Assay Protocol Summary: The mixture of Hek293 cell suspension and reagents were dispensed at 600cells/6 ul/well in 1536-well tissue culture treated black solid bottom plates using a Multidrop dispenser. After the assay plates were incubated at a 37 C/5% CO2 incubator for 5 hours, 23 nL of compounds dissolved in DMSO, positive and negative controls was transferred to the assay plate by a pintool work station. The plates were incubated at 37 C for 40 hours. The luminescence intensity were measured at 0h, 8h, 16h, 24h, 32h and 40h time points using ViewLux plate reader during compound treatment.
Turning to `CC(=O)Nc1cc(S(=O)(=O)O)cc2cc(S(=O)(=O)O)c(N=Nc3ccccc3)c(O)c12`, the Potency result was “inactive”.

In the case of `CCN(CC)CCNC(=O)COc1ccc(OC)cc1`, the Potency result was “inactive”.

On to `O=C1C(=O)c2ccccc2C(O)=C1C1CCC(c2ccc(Cl)cc2)CC1` (stereo not given), for which the Potency result was “inactive”.

Regarding `O=C(O)CCc1nc(-c2ccccc2)c(-c2ccccc2)o1`, the Potency entry was “inactive”. On to `CCC(=O)C1CC(C(C)C)CC=C1C` (stereo not given), for which the Potency entry is “inactive”.

For the compound `C[C@@H](O)[C@H]1C(=O)N2C(C(=O)O)=C([C@H]3CCCO3)S[C@H]12`, the Potency result was “inactive”. With `C[C@H]1C[C@H](O)c2ccsc2S1(=O)=O`, the Potency result is “inactive”.

`CN1CCCC(n2nc(Cc3ccc(Cl)cc3)c3ccccc3c2=O)CC1` (stereo not given): the Potency is 7.56 µM (active).

In the case of `O=C(Cn1ccnc1[N+](=O)[O-])NCCO`, the Potency entry was “inactive”.

As for `CN1C(C(=O)Nc2ccccn2)=C(O)c2sccc2S1(=O)=O`, the Potency result is “inactive”. With `OC(CCN1CCCC1)(c1ccccc1)C1CCCCC1` (stereo not given), the Potency result was “inactive”.

As for `COc1cc(C(=O)NCCCCCC(=O)O)cc(OC)c1OC`, the Potency result was “inactive”. For the compound `O=C(Nc1cccc2c(=O)cc(-c3nn[nH]n3)oc12)c1ccc(OCCCCc2ccccc2)cc1`, the Potency result was “inactive”. Under `CC[N+](CC)(CCNC(=O)C(=O)NCC[N+](CC)(CC)Cc1ccccc1Cl)Cc1ccccc1Cl` stands “inactive”; under `CCC(OCCCOC)OC(C)=O` (stereo not given), “inactive”; under `O=C1c2ccccc2C(=O)C1c1nc2ccccc2c(Br)c1O`, “inactive”. Under `CN1CCCN=C1COC(=O)C(O)(c1ccccc1)C1CCCCC1` (stereo not given) stands “inactive”. Regarding `N#CCCN(CCO)CCO`, the Potency entry was “inactive”.

For the compound `CC(=O)[C@H]1[C@H](C#N)C[C@H]2[C@@H]3CC=C4C[C@@H](O)CC[C@]4(C)[C@H]3CC[C@@]21C`, the Potency entry is “inactive”. Turning to `O=C1NCCN1CCO`, the Potency result is “inactive”. `O=C(/C=C/c1ccccc1)OCCc1ccccc1`: the Potency result was “inactive”. The same measure for `O=c1[nH]c2ccc(Cl)cc2o1`: “inactive”.

In the case of `CCCCCCC(C)(C)C(=O)O`, the Potency entry is “inactive”. Under `C=C(C)CCCC(C)CCO` (stereo not given) stands “inactive”; under `Nc1ncnc2c1ncn2[C@H]1CC[C@@H](CO)O1`, “inactive”.

For `CCOc1ccccc1O[C@H](c1ccccc1)[C@H]1CNCCO1`, the Potency result is “inactive”. `Cc1ccc(C(C)(C)O)cc1`: the Potency result was “inactive”.

As for `O=C1NC(=O)c2cc([N+](=O)[O-])ccc21`, the Potency result is “inactive”.

`Clc1cc(Cl)nc(Cl)n1`: the Potency entry is “inactive”. For `FC(F)(F)c1ccccc1Cl`, the Potency result was “inactive”.

In the case of `CN1C(=O)OC(C)(C)C1=O`, the Potency entry is “inactive”.

Turning to `CCOC(=O)c1ccc(OCCN2C[C@H](O)[C@@H](O)[C@H](O)[C@H]2CO)cc1`, the Potency entry was “inactive”.

With `CCCCOc1ccc(OCCCN2CCOCC2)cc1`, the Potency result is “inactive”.

For `O[C@@H]1CO[C@H]2[C@@H]1OC[C@@H]2O`, the Potency result was “inactive”. With `CCCC(=O)C(=O)O`, the Potency result was “inactive”. With `CC(C)=CCC/C(C)=C/CC/C(C)=C/C(=O)OCC(=O)[C@@]1(O)CC[C@H]2[C@@H]3CCC4=CC(=O)C=C[C@]4(C)[C@H]3[C@@H](O)C[C@@]21C`, the Potency was 6.01 µM (active). On to `O=C(O)c1ccc(OCCCOc2ccc(C(=O)O)cc2)cc1`, for which the Potency entry was “inactive”. Consider `CC=C(Cl)Cl`, for which the Potency result was “inactive”. For `COC(=O)CS`, the Potency entry was “inactive”. The same measure for `CC1CC(OC(=O)C(O)c2ccccc2)CC(C)(C)N1C` (stereo not given): “inactive”.

The values above are taken from PubChem BioAssay (Tox21).
